Reference: PubChem BioAssay (NCI)
Compounds without any hit were thinned out: in the full panel of roughly 83,000, 20% have a hit.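 Cells were grown in 96-well plates and exposed to the test compound at a single concentration for 48 hours; results are reported as percent growth, with values below 10 considered active.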 The source made the active and inactive calls.

Experiments:
Test in all cases: NCI-60 one-dose screen, 48 h (100 = growth as untreated, 0 = no growth, -100 = all killed)
Conditions in all cases: 10 µM unless noted
[1] = tested on: RPMI-8226 leukemia
[2] = tested on: OVCAR-8 ovarian
[3] = tested on: OVCAR-5 ovarian
[4] = tested on: OVCAR-4 ovarian
[5] = tested on: SK-OV-3 ovarian
[6] = tested on: IGROV1 ovarian
[7] = tested on: OVCAR-3 ovarian
[8] = tested on: HS 578T breast
[9] = tested on: NCI/ADR-RES ovarian
[10] = tested on: T-47D breast
[11] = tested on: BT-549 breast
[12] = tested on: MDA-MB-435 melanoma
[13] = tested on: SW-620 colon
[14] = tested on: MCF7 breast
[15] = tested on: HCT-116 colon
[16] = tested on: HCC-2998 colon
[17] = tested on: KM12 colon

Measured: growth

Cc1nc(/N=C(\N)NC(=O)Nc2ccccc2Cl)sc1C
active: [1] 8.06% | [12] -25.6%
inactive: [2] 33.9% | [3] 51.3% | [4] 55.1% | [5] 45.4% | [6] 42.8% | [7] 12.1% | [8] 13.5% | [9] 15.7% | [10] 34.7% | [11] 69.3% | [13] 36.3% | [14] 23.6% | [15] 28.5% | [16] 33.4% | [17] 40.3%

COc1ccc(-c2nn(C(=O)c3cc(OC)c(OC)c(OC)c3)c3cc(N)ccc23)cc1
active: [7] 0.527% | [12] 5.29% | [14] 6.74% | [15] 5.15%
inactive: [1] 21.7% | [2] 15.9% | [3] 39.2% | [4] 58.1% | [5] 31.5% | [6] 23.9% | [8] 35% | [9] 15.6% | [10] 59.9% | [11] 21.5% | [13] 31.6% | [16] 25.1% | [17] 12.4%

COc1ccc(/C=C(\C#N)n2nnc3c(F)cccc32)cc1
inactive: [1] 17.9% | [2] 16.3% | [3] 15.7% | [4] 37.8% | [5] 39% | [6] 13.2% | [10] 16.1% | [11] 45.4% | [13] 15.6% | [14] 18.8%
active: [7] -34% | [8] -4.6% | [9] 0.281% | [12] -78.4% | [15] 8.75% | [16] 1.33% | [17] 7.96%

COC(=O)/C=C1\S/C(=N\Nc2ccc([N+](=O)[O-])cc2[N+](=O)[O-])N(C2CCCCC2)C1=O
active: [1] -21.8%
inactive: [2] 35.4% | [3] 84.3% | [4] 47.1% | [5] 96.8% | [6] 58.4% | [7] 25.2% | [8] 65.2% | [9] 29.7% | [10] 12.9% | [11] 86% | [12] 79% | [13] 22.7% | [14] 23.1% | [15] 29.8% | [16] 63.1% | [17] 45.9%

Nc1cc2c(cc1Br)-c1cc(Cl)ccc1C2=O
inactive: [1] 88.7% | [2] 99.3% | [3] 91.8% | [4] 99.9% | [5] 98.7% | [6] 74.2% | [7] 96.5% | [8] 98.6% | [9] 106% | [10] 91.7% | [11] 121% | [12] 117% | [13] 109% | [14] 57.9% | [15] 96.1% | [16] 114% | [17] 98.6%

COc1ccc(CNC(=O)C(=O)[C@H](Cc2ccccc2)NC(=O)c2[nH]c3ccccc3c(=O)c2C)cc1
inactive: [1] 102% | [2] 102% | [3] 102% | [4] 99.5% | [5] 108% | [6] 98.3% | [7] 103% | [8] 98.8% | [9] 108% | [10] 101% | [11] 115% | [12] 100% | [13] 97.3% | [14] 94.3% | [15] 101% | [16] 110% | [17] 101%

COc1ccc(C(=O)C[C@]2(O)C(=O)Nc3c(Cl)ccc(Cl)c32)cc1
active: [7] 9.64% | [8] -3.94% | [12] -40.9%
inactive: [1] 20.1% | [2] 33.1% | [3] 52.1% | [4] 48.4% | [5] 33.1% | [6] 34.8% | [9] 14.1% | [10] 29.9% | [11] 49.8% | [13] 21.4% | [14] 19.7% | [15] 17% | [16] 23.1% | [17] 47.6%

Cc1cc(N2CCCC2)nc(N(CCCNc2ccnc3cc(Cl)ccc23)Cc2ccccn2)n1
inactive: [1] 28% | [2] 49.2% | [3] 59.6% | [4] 81% | [5] 76.5% | [6] 50.7% | [7] 59.5% | [8] 72.6% | [9] 39.2% | [10] 68.6% | [11] 64.9% | [12] 19.1% | [13] 44.5% | [14] 47.3% | [15] 16.3% | [16] 79.5% | [17] 63.8%

COc1ccc2c(c1)nc(NNC(=O)c1cnccn1)c1cccn12
inactive: [1] 23.5% | [2] 24.1% | [3] 42.3% | [4] 17.5% | [5] 26.5% | [6] 16.3% | [7] 15.3% | [8] 78.2% | [10] 22.4% | [11] 37.9% | [12] 33.7% | [13] 29.6% | [14] 10.7% | [15] 20.3% | [16] 49.7% | [17] 24.8%
active: [9] 9.97%

Fc1cc(-c2nnc3sc(-c4ccc(Cl)cc4Cl)nn23)c(Cl)cc1Cl
active: [8] -14.7%
inactive: [1] 84% | [2] 82.6% | [3] 96.6% | [4] 26.2% | [5] 77.1% | [6] 86.1% | [7] 99.4% | [9] 89.4% | [10] 68.4% | [11] 79.4% | [12] 94.3% | [13] 81.7% | [14] 83.7% | [15] 45.9% | [16] 93% | [17] 96%

O=C(/C=C/c1sc(Cl)nc1Cl)c1ccccc1
inactive: [1] 14% | [2] 93.5% | [3] 99.5% | [4] 108% | [5] 103% | [6] 91.9% | [7] 46% | [8] 103% | [9] 101% | [10] 98.3% | [11] 107% | [12] 99.4% | [13] 33% | [14] 32.8% | [15] 34% | [16] 49.3% | [17] 85.7%

C[N+]1=C(/C=C/c2ccc(O)c3ncccc23)C(C)(C)c2ccccc21
inactive: [1] 53.6% | [2] 53.7% | [3] 52.5% | [4] 27.7% | [5] 23% | [6] 46% | [7] 83% | [8] 49.2% | [9] 14.6% | [10] 23.7% | [11] 81.2% | [12] 59.6% | [13] 89% | [14] 13.7% | [15] 10.4% | [16] 92% | [17] 84.4%

C#C[C@]1(O)CC[C@H]2[C@@H]3CC=C4c5sc(Nc6ccccc6)nc5CC[C@]4(C)[C@H]3CC[C@@]21C
active: [1] -32.1% | [5] -35.3% | [8] -19.9% | [13] 3.04% | [14] 8.14% | [15] -33.3%
inactive: [2] 33.8% | [3] 52% | [4] 51.6% | [6] 46.7% | [7] 31.5% | [9] 38.2% | [10] 28.6% | [11] 19.9% | [12] 34.4% | [16] 45.3% | [17] 13.1%

Cc1nc2ccccc2c(/C=C/c2ccc(Cl)cc2)c1C(=O)/C=C/c1ccc(C(F)(F)F)cc1
active: [1] -30.7% | [2] 2.79% | [3] -41.6% | [4] -91% | [5] -79.9% | [6] -85.5% | [7] -85.8% | [8] -17.3% | [9] -5.17% | [10] -18.2% | [11] -51.7% | [12] -95.4% | [13] -57.5% | [14] -29.6% | [15] -53.6% | [16] -81.3% | [17] -74.1%

Cc1nc(S(=O)(=O)c2ccccc2)c(S(=O)(=O)Cc2ccc([N+](=O)[O-])cc2)o1
inactive: [1] 82.6% | [2] 100% | [3] 86.5% | [4] 93.1% | [5] 99.1% | [6] 95.8% | [7] 83.9% | [8] 87.6% | [9] 104% | [10] 77% | [11] 87.7% | [12] 101% | [13] 90.9% | [14] 74.2% | [15] 86.6% | [16] 97.7% | [17] 106%

CCN(CC)S(=O)(=O)c1ccc(NC(=O)CSc2nnc(C)n2-c2ccccc2)cc1
inactive: [1] 103% | [2] 102% | [3] 95.4% | [4] 102% | [5] 105% | [7] 116% | [8] 95.5% | [9] 99.2% | [10] 106% | [11] 117% | [12] 99.2% | [13] 105% | [14] 113% | [15] 102% | [16] 109% | [17] 104%
active: [6] -1.42%

Cc1ccc(/C=C2\Oc3ccc(O)c(O)c3C2=O)cc1
inactive: [1] 51.1% | [2] 44.5% | [3] 68.5% | [4] 43.7% | [5] 63.6% | [6] 38.1% | [7] 11.7% | [8] 62.5% | [9] 45.1% | [10] 47.3% | [11] 43.1% | [12] 82.4% | [13] 30.7% | [14] 31.6% | [15] 17.8% | [16] 70.2% | [17] 77%

COc1ccc(-c2cc(-c3cc(OC)c(OC)c(OC)c3)nc(N3CCOCC3)c2C#N)cc1
inactive: [1] 63.7% | [2] 78.9% | [3] 78.4% | [4] 85.8% | [5] 98.2% | [6] 77.6% | [7] 82.9% | [8] 67.5% | [9] 29.9% | [10] 46.7% | [11] 128% | [12] 74.5% | [13] 67.3% | [14] 74.4% | [15] 72.1% | [16] 35% | [17] 71.9%
